Experimental findings from PubChem BioAssay (NCATS) are described below.

A short description of assay [1]: qHTS assay for small molecule agonists of retinoid X receptor alpha signaling (AID 588544; calls by dose curve;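 on activation: 0% = DMSO basal wells and 100% = reference agonist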). To be noted: HEK293T RXRa-UAS-bla, beta-lactamase reporter, 18 h; 530 nm emission. On the technique in general: qHTS replaces the single test concentration by a dilution series.
For assay [2], the target named is Retinoic acid receptor RXR-alpha (Homo sapiens) (UniProt P19793). The description is as above. To be noted: HEK293T RXRa-UAS-bla, beta-lactamase reporter, 18 h; series mostly up to 76.7 µM.
The nature of assay [3]: qHTS assay for small molecule antagonists of retinoid X receptor alpha signaling (AID 588546; active means well fitted inhibition curve with a large enough effect in the signal ratio, with a control signal flat, not every such curve was filed as active; the % refers to the signal ratio;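 further: cells stimulated with 9-cis-retinoic acid as agonist; on the % scale 0 is the no-effect control and ±100 the full control effect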). To be noted: HEK293T RXRa-UAS-bla, beta-lactamase ratio, antagonist mode; measured here: W530 green channel, cytotoxicity proxy. Summed up: (§1)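 Beta-lactamase reporter inhibition, read as CCF4 fluorescence ratio (ex 405, em 460/530 nm) after 2 h at RT. HEK293T UAS-bla cells, 2500/well, were stimulated with 9-cis-RA at 500 or 100 nM final alongside test compound for 18 h at 37 C.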

Assay [4] has as its target Retinoic acid receptor RXR-alpha (Homo sapiens) (UniProt P19793). The assay is described as above. To be noted: HEK293T RXRa-UAS-bla, beta-lactamase ratio, antagonist mode. Summed up: as §1
Assay [5] addresses Voltage-gated inwardly rectifying potassium channel KCNH2 (Homo sapiens) (UniProt Q12809). As to the kind of experiment: qHTS Assay for Small Molecule Inhibitors of the Human hERG Channel Activity (AID 588834).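 Further: top concentration of the series differs between compounds; on the % scale 0 is the no-effect control and ±100 the full control effect; lower thallium flux fluorescence means stronger hERG block; nearly all actives have a fitted effect of over 50% in size.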 To be noted: U2OS BacMam hERG, FluxOR thallium flux fluorescence; series mostly up to 92.2 µM. An outline of the steps:
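In hERG-transduced U2OS cells, dye-loaded for 1 hr at room temperature in dark, test compounds incubated 10 min at 37 °C before thallium stimulation. AC50 values derived by Hill modelling of concentration-response.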

Assay [6] is described as follows: qHTS assay for small molecule activators of the p53 signaling pathway (AID 651743; active means well fitted activation curve with a large enough effect in the signal ratio, not every such curve was filed as active; the % refers to the signal ratio; further: % of control where 0% means no effect). To be noted: HCT-116 p53RE-bla, beta-lactamase FRET ratio, 16 h; stronger effect = higher value. An outline of the steps:
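Following 16 hours of compound exposure at 37 C, HCT-116 cells bearing the p53RE-bla reporter were loaded with LiveBLAzer B/G FRET substrate for 2 hours at room temperature and fluorescence intensity was recorded.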

The nature of assay [7]: qHTS assay for small molecule activators of the nuclear factor-kappa B (NF-kB) signaling pathway (AID 651749; active means well fitted activation curve with a large enough effect in the signal ratio; the % refers to the signal ratio; further: % of control where 0% means no effect). To be noted: NF-kB-bla ME-180 cells, beta-lactamase FRET ratio, 16 h; stronger effect = higher value. Summed up: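 In this qHTS format, compounds acting as activators increase NF-kB-driven beta-lactamase in ME-180 cells, measured as disrupted FRET after 16 hr exposure at 37C and 5% CO2.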

Assay [8] is described as follows: qHTS assay for small molecule disruptors of the mitochondrial membrane potential - 1 hr assay (AID 651754; calls by dose curve; further: on the % scale 0 is the no-effect control and ±100 the full control effect; nearly all actives have a fitted effect of over 35% in size). To be noted: series mostly up to 92.2 µM. An outline of the steps:
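Mitochondrial potential in living HepG2 cells after 1 hr compound treatment at 37C was read with Mito-MPS dye added for a further 30 min. Red aggregate and green monomer fluorescence were measured; loss of potential leaves dye as cytoplasmic monomers.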

A short description of assay [9]: qHTS assay for small molecule disruptors of the mitochondrial membrane potential - 5 hr assay (AID 651755; calls by dose curve; further: on the % scale 0 is the no-effect control and ±100 the full control effect; nearly all actives have a fitted effect of over 40% in size). To be noted: JC-1-type ratio dye; series mostly up to 92.2 µM. An outline of the steps:
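Read-out: ratiometric Mito-MPS fluorescence, green monomer (ex 490/em 535) vs red mitochondrial aggregate (ex 540/em 590). HepG2 cells treated 5 hr at 37C before 30 min dye loading.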

For assay [10], the target named is Tumor necrosis factor (Homo sapiens) (UniProt P01375). As to the kind of experiment: qHTS assay to identify small molecules that stimulate Tumor Necrosis Factor-alpha (TNF-alpha) secretion (AID 651757; active means well fitted curve in the direction sought with a large enough effect in the signal ratio; the % refers to the signal ratio; further: 0% is about no effect). To be noted: Human cells, HTRF 665/615 ratio; series mostly up to 92.2 µM. Summed up:
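Secreted TNF-alpha quantified by TR-FRET sandwich of two labeled anti-TNF-alpha antibodies, incubated 3 hr at room temperature. Preceded by 17 hr, 37 C compound treatment of THP-1 cells at 3000 cells/well.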

Assay [11] deals with Peroxisome proliferator-activated receptor alpha (Homo sapiens) (UniProt Q07869). As to the kind of experiment: qHTS assay for small molecule agonists of the peroxisome proliferator-activated receptor alpha (PPARalpha) signaling pathway (AID 651778). Further: % of control where 0% means no effect. To be noted: PathHunter PPARalpha complementation, chemiluminescence, 6 h; stronger effect = higher value. An outline of the steps: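 Enzyme-fragment complementation assay in which ligand-bound PPARalpha translocates and forms an active enzyme that generates chemiluminescence. Cells were plated overnight, exposed to compound for 6 hr at 37 C, and then given detection reagent for 60 min at room temperature.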

Assay [12] concerns the target Nuclear receptor ROR-gamma (Homo sapiens) (UniProt P51449). Put plainly: qHTS assay for small molecule antagonists of the retinoid-related orphan receptor gamma (ROR-gamma) signaling pathway (AID 651802).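 Further: luciferase reporter luminescence driven by ROR response element; on the % scale 0 is the no-effect control and ±100 the full control effect; nearly all actives have a fitted effect of over 60% in size.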 To be noted: ROR-gamma antagonist cell reporter assay; series mostly up to 92.2 µM. An outline of the steps:
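Luminescence (One-Glo, 30 min RT) measured 16 h after compound addition and doxycycline induction at 37C. Reporter: RORE-luciferase under TET-inducible ROR-gamma in CHO cells.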

Assay [13] is described as follows: qHTS assay for small molecule agonists of the antioxidant response element (ARE) signaling pathway measured by Nrf2-dependant transcriptional activity (AID 720636; active means well fitted curve in the direction sought with a large enough effect in the repeat runs; an effect the other way counts as inactive or inconclusive;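 further: HepG2 cells with an ARE-driven luciferase reporter; % of control where 0% means no effect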). To be noted: ARE-luc HepG2, Nrf2 luciferase reporter, 16 h; series mostly up to 92.4 µM. An outline of the steps: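 Reporter gene assay, HepG2 ARE-luc: 16 hr compound, 37 C, 5% CO2; read-out luciferase luminescence.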

A short description of assay [14]: qHTS assay for small molecule antagonists of the retinoid-related orphan receptor gamma (ROR-gamma) signaling pathway - cell viability counter screen (AID 720652; active means well fitted curve in the direction sought with a large enough effect in the repeat runs; an effect the other way counts as inactive or inconclusive;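 further: compound exposure lasted 16 hr before ATP read; on the % scale 0 is the no-effect control and ±100 the full control effect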). To be noted: RORgamma reporter cell line viability counter screen; series mostly up to 92.2 µM. Summed up: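 Cytotoxicity counter screen: intracellular ATP (CellTiter-Glo luminescence) measured in the doxycycline-induced CHO RORE-luciferase reporter line after 16 hr compound exposure at 37 C, 5% CO2.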

A short description of assay [15]: qHTS assay for small molecule agonists of the antioxidant response element (ARE) signaling pathway measured by Nrf2-dependant transcriptional activity - cell viability counter screen (AID 720653; active means well fitted curve in the direction sought with a large enough effect in the repeat runs; an effect the other way counts as inactive or inconclusive; further: on the % scale 0 is the no-effect control and ±100 the full control effect). To be noted: ARE-bla HepG2 viability, CellTiter-Glo ATP luminescence, 16 h; stronger effect = lower value. Summed up:
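ARE-bla HepG2 cells treated with compounds for 16 h at 37C; this counter screen measures viability as intracellular ATP by CellTiter-Glo luminescence after 30 min at room temperature.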

Assay [16] in a line: qHTS assay for environmental chemicals that activate the Aryl hydrocarbon Receptor (AhR) signaling pathway (AID 651777). Further: % of control where 0% means no effect; nearly all actives have a fitted effect of over 15% in size. To be noted: 1A2-DRE human hepatoma cells, luciferase, 24 h; activation: stronger effect = higher value. Summed up: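 Stable CYP1A2 promoter/DRE-luciferase human hepatoma line treated 24 hr; One-Glo luminescence, 30 min RT.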
Assay [17] deals with Thyroid hormone receptor beta (Homo sapiens) (UniProt P10828). As to the kind of experiment: qHTS assay for small molecule agonists of thyroid hormone receptor beta signaling (AID 588545; calls by dose curve;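 further: 0% = DMSO only and 100% = 10 nM T3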). To be noted: TR-UAS-bla GripTite HEK 293, beta-lactamase ratio, agonist mode, 18 h, percent of T3 response, DMSO as zero; series mostly up to 76.7 µM. Summed up: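 TR-UAS-bla-GripTite HEK 293 cells in medium with 2% charcoal/dextran FBS, 0.1 mM NEAA and 1 mM sodium pyruvate were treated with titrated compounds for 18 hrs at 37 C. Beta-lactamase reporter was read with CCF4 dye (ex 405, em 460/530 nm); EC50 from Hill fits.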

Assay [18] shares this target. Put plainly: qHTS assay for small molecule antagonists of thyroid hormone receptor beta signaling (AID 588547; active means well fitted inhibition curve with a large enough effect in the signal ratio, with a control signal flat, not every such curve was filed as active; the % refers to the signal ratio;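 further: cells stimulated with 0.4 nM T3 agonist during compound exposure; on the % scale 0 is the no-effect control and ±100 the full control effect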). To be noted: TR-UAS-bla HEK293, beta-lactamase ratio, antagonist mode, 18 h. An outline of the steps:
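TR-UAS-bla GripTite HEK293 cells in 2% charcoal/dextran FBS medium; compounds 0.59 nM to 92 uM with T3 at 0.4nM final, 18 h at 37 C. Beta-lactamase read by CCF4 fluorescence (460/530 nm); Hill fits gave IC50 and efficacy.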

The nature of assay [19]: qHTS assay for small molecule agonists of the antioxidant response element (ARE) signaling pathway (AID 651741; active means well fitted activation curve with a large enough effect in the signal ratio; the % refers to the signal ratio; further: % of control where 0% means no effect). To be noted: HepG2 ARE-bla reporter, beta-lactamase FRET ratio, 16 h; series mostly up to 96 µM. An outline of the steps:
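Stably integrated ARE-beta-lactamase reporter HepG2 cells; 16 h compound incubation, 37 C; LiveBLAzer FRET substrate 2 h at room temperature; fluorescence intensity.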

Records with an inconclusive call do not appear. Activity calls are given as the source filed them. Unless noted, the call rests on the fitted dose curve; in most records, active means well fitted curve in the direction sought with a large enough effect; inconclusive means small, poorly fitted or top-dose-only effect, or another doubt; inactive means no such curve, though single readings can be large; an effect the other way counts as inactive or inconclusive.

Sequence of Peroxisome proliferator-activated receptor alpha (Homo sapiens) (Q07869 whole entry, looked up, the tested form may be a part): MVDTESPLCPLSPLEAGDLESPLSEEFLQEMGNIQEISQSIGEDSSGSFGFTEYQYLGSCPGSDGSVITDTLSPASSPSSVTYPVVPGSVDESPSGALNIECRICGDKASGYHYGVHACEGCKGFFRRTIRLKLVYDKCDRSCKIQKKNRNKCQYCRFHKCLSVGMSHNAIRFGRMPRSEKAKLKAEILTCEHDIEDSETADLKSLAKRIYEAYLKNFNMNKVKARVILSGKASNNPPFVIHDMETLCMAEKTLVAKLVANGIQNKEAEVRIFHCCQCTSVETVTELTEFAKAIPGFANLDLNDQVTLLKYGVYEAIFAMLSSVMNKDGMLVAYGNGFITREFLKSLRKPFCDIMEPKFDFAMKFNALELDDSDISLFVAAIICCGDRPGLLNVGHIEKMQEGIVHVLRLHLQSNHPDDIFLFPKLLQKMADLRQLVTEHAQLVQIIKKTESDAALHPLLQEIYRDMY
Sequence of Voltage-gated inwardly rectifying potassium channel KCNH2 (Homo sapiens) (Q12809 whole entry, looked up): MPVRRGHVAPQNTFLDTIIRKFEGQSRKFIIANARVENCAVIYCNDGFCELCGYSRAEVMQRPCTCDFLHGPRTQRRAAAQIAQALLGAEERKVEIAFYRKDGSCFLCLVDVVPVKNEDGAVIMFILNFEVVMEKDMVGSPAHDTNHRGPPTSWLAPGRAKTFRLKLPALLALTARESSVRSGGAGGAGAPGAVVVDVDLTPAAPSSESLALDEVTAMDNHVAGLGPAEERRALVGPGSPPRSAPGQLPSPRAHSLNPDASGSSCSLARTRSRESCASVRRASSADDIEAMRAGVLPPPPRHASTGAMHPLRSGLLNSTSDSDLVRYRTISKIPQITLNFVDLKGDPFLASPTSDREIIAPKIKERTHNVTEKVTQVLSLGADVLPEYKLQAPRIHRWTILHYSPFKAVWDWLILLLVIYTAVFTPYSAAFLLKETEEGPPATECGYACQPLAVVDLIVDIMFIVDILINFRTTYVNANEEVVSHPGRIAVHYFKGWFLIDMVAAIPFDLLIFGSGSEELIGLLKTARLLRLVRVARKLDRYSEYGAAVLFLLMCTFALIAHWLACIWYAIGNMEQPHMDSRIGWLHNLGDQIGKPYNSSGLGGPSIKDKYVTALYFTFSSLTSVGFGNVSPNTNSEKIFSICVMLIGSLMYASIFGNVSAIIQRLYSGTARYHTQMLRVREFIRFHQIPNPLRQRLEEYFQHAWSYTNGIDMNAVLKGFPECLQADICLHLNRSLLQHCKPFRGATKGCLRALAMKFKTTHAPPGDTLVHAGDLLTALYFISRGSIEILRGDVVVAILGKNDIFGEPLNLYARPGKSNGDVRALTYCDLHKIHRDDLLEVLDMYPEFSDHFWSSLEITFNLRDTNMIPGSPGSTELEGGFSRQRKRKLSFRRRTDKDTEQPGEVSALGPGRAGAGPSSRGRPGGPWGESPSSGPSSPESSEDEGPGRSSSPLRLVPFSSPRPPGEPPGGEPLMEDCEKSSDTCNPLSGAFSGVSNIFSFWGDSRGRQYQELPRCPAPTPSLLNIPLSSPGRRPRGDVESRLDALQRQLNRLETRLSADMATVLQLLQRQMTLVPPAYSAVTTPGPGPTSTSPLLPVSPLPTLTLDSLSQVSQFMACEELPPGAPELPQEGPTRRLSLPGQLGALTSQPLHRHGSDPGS
Sequence of Nuclear receptor ROR-gamma (Homo sapiens) (P51449 whole entry, looked up): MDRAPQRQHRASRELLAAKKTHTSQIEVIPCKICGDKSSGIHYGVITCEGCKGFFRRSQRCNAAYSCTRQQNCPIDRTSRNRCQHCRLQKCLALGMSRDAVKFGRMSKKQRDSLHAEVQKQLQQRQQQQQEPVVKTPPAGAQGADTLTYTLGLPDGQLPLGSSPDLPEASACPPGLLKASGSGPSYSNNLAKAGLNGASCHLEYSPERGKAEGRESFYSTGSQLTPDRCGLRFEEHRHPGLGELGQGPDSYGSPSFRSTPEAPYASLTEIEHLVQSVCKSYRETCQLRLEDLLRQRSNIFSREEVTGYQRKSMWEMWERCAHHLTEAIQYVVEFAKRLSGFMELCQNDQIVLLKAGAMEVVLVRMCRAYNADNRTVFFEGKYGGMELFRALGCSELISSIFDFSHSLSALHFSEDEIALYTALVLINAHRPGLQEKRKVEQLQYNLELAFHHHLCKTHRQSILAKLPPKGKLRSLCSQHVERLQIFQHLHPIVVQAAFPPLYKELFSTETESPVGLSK
Sequence of Retinoic acid receptor RXR-alpha (Homo sapiens) (P19793 whole entry, looked up): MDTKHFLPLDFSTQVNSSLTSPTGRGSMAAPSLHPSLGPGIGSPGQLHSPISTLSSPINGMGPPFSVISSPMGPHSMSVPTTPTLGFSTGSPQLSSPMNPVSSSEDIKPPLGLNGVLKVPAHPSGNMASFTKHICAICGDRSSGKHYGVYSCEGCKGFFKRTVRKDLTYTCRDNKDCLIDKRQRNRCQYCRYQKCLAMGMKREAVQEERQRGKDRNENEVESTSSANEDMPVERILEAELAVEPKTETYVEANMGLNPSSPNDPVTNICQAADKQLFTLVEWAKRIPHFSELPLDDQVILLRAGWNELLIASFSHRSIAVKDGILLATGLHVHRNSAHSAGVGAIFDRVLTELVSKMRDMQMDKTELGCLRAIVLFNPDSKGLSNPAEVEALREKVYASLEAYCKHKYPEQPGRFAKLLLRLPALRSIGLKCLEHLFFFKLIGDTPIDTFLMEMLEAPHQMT
Sequence of Thyroid hormone receptor beta (Homo sapiens) (P10828 whole entry, looked up): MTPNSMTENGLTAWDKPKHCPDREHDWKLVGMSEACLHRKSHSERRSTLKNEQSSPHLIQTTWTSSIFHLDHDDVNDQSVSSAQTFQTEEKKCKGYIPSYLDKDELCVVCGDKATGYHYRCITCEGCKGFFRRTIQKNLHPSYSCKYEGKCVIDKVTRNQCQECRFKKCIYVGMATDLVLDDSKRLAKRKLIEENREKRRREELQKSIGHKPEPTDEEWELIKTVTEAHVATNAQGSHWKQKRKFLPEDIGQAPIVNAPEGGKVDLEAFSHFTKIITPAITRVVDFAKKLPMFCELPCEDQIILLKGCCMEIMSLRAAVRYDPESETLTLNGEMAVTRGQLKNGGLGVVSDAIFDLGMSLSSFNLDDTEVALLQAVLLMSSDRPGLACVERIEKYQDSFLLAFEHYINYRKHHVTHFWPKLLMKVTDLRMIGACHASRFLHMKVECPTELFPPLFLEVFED
Sequence of Tumor necrosis factor (Homo sapiens) (P01375 whole entry, looked up): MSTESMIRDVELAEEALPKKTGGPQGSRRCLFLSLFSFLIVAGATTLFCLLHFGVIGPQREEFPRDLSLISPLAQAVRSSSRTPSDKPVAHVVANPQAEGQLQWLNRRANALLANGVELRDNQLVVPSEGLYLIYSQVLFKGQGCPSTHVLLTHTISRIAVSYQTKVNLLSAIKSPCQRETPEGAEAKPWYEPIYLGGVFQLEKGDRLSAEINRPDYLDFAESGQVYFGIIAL

Consider `COC(=O)CS`, for which the max response in [1] was -8.12%; in assay [3], -3.61%; in assay [4], 1.63% (inactive); in assay [11] it was -1.38% (inactive); in assay [15] it was -0.555% (inactive). The outcome in [2] and in assay [13] was inactive. Further, the Potency entry in assay [5], in assay [8], in [9], in assay [10], in assay [12] and in [14] was “inactive” each time. Besides, the activation is -2.8% (inactive) in assay [6] and -0.561% (inactive) in assay [7].
As for `CCc1ccccc1`, the max response is 10.6% in assay [1]; 3.87% in assay [3]; 1.68% (inactive) in assay [4]; -3.6% (inactive) in assay [11]; -7.67% (inactive) in [15]. For the same molecule, the outcome in [2] and in assay [13] was inactive. The Potency entry in assay [5], in assay [8], in [9], in assay [10], in assay [12] and in assay [14] was “inactive” each time. In addition, the values for the activation in assay [7] and in assay [16] were -1.59% (inactive) and 3.73% (inactive), respectively.
Take `COc1ccc(N)c(C)c1`: the max response in assay [1] was -12.9%; in [3], -2.69%; in [4], 8.01% (inactive); in assay [11], -5.31% (inactive); in [15], -1.87% (inactive). Also, the outcome in assay [17] and in assay [13] was inactive. In assay [18], the activity change % (negative = inhibition) is -12.3% (inactive). Moreover, the Potency result in assay [5], in [19], in assay [8], in assay [9], in [10] and in [12] was “inactive” each time. Besides, the Potency entry in assay [14] is “inactive”. Further, the activation in assay [7] is -0.857% (inactive); in assay [16], 1.75% (inactive).
Regarding `OCCO`, the max response in assay [1] was 7.28%; in assay [3] it was 0.506%; in [4] it was 11.2% (inactive); in assay [11], -4.04% (inactive); in assay [15], -3.22% (inactive). In addition, in assay [17], the outcome was inactive. For the same molecule, in [18], the activity change % (negative = inhibition) was 21% (inactive). The Potency entry in [5], in [19], in [8], in assay [9], in assay [10] and in assay [14] was “inactive” in each case. For the same molecule, the activation is -3.22% (inactive) in assay [6], -0.33% (inactive) in assay [7] and 0.215% (inactive) in assay [16].
As to `C1CCOC1`, the max response is -14.4% in [1], -8.68% in assay [3], -1.78% (inactive) in assay [11] and 5.55% (inactive) in assay [15]. For the same molecule, the call in [2] and in [13] was inactive. Moreover, the Potency entry in assay [5], in assay [19], in [10] and in [14] was “inactive” in each case. In addition, the activation in [7] is 1.14% (inactive); in assay [16], 0.0348% (inactive).
Turning to `CNC(=O)c1ccccc1`, the max response in [1] is -5.28%; in assay [3] it was -1.2%; in assay [4], 15.4% (inactive); in assay [11], -1.17% (inactive); in [15], -3.92% (inactive). For the same molecule, in assay [2], the molecule was classed as inactive. In addition, the Potency result in assay [19], in [8], in assay [9], in assay [10], in assay [12] and in assay [14] was “inactive” in each case. Also, the activation was 1.09% (inactive) in assay [6], -1.22% (inactive) in assay [7] and -0.192% (inactive) in assay [16].
`COc1ccc(OC)cc1`: the max response in assay [1] was -11%; in assay [3] it was -6.6%; in assay [4] it was 0.277% (inactive); in [11] it was -4.92% (inactive); in assay [15], 4.82% (inactive). The result in assay [2] and in [13] was inactive. In addition, the Potency entry in assay [5], in assay [9], in [10], in assay [12] and in assay [14] was “inactive” throughout. For the same molecule, the results for the activation in assay [6], in assay [7] and in assay [16] were 1.53% (inactive), -2.07% (inactive) and 0.641% (inactive), respectively.
`O=C(O[C@@H](C(=O)O)[C@@H](OC(=O)c1ccccc1)C(=O)O)c1ccccc1`: the max response in assay [1] was -17.8%; in assay [3], 4.27%; in [11] it was 3.38% (inactive); in [15] it was -4.37% (inactive). In addition, the outcome in assay [2] and in [13] was inactive. The Potency result in assay [5], in assay [8], in assay [9], in assay [10] and in [14] was “inactive” throughout. Also, the activation in [6] is -2.28% (inactive); in assay [7] it was 0.306% (inactive); in assay [16], -0.0103% (inactive).
